aSyn UTR act = Activators via SNCA 5'UTR binding, MLPCN | alpha-synuclein 5'UTR reporter, activators screen | activity score, % (tested at 7.5 µM), hits read low | 7.1% of 300,000 active | AID 1814, 2009; in the data active = activity score below about -60%
Large screens that a line does not name were inactive. These entries were drawn from the full list.

Cc1ccc(NC(=O)C2CCCN(c3ncccn3)C2)cc1C (stereo unspecified)	aSyn UTR act -125.4
CSc1nc(N)nc(SCC(=O)Nc2cccc(F)c2)c1C#N	aSyn UTR act -73.2
Fc1ccc(NC(=S)Nc2ccc3nccnc3c2)cc1	aSyn UTR act -90.5
CCOC(=O)c1cc2c(nc1NC(=S)NCc1ccccc1)CCCC2	aSyn UTR act -107
COc1cc(NC(=O)c2cccs2)cc(OC)c1	aSyn UTR act -90
O=C(Nc1cccc2cccnc12)c1ccc2c(c1)OCCO2	aSyn UTR act -178.2
Cc1ccc(NCC(=O)c2ccc(C)cc2)cc1	aSyn UTR act -125
COCC(=O)Nc1nc(-c2ccc([N+](=O)[O-])cc2)cs1	aSyn UTR act -70.3
COc1ccccc1NC(=O)c1c[nH]c2ccccc12	aSyn UTR act -78.2
Cn1c(/C=C/c2ccc(Cl)cc2)c([N+](=O)[O-])c(=O)n(C)c1=O	aSyn UTR act -147
CCCCNc1c(-c2cccc(-c3cc(C(C)=O)cs3)c2)nc2ccc(C)cn12	aSyn UTR act -71.1
CCC1=Nc2cc(C(=O)NCCCOC)ccc2Sc2ccccc21	none
Cc1ccc(Nc2nc(/N=C/N(C)C)n[nH]2)cc1C	aSyn UTR act -79
COC(=O)c1cccc(NC(=O)C2COc3ccccc3O2)c1 (stereo unspecified)	aSyn UTR act -137
CN(C)CCCNC(=O)c1ccc(-c2nc(-c3ccc(Cl)cc3)cs2)cc1	none
O=P(O)(O)c1ccccc1OCCOCCOCCOCCOc1ccccc1P(=O)(O)O	aSyn UTR act -130
COc1cccc(Nc2nc(-c3cccnc3)cs2)c1	aSyn UTR act -173
Cc1cccc(N(C)S(=O)(=O)c2ccc(-c3cnc(C4CC4)o3)cc2)c1	none
O=C1c2cccc3c(N4CCCCC4)ccc(c23)C(=O)N1c1ccc(O)cc1	aSyn UTR act -72
O=C(Nc1nccs1)c1ccc(-c2cccc([N+](=O)[O-])c2)o1	aSyn UTR act -174.8
CN1C(=O)/C(=C/C=C2\SCCN2C)N(C)C1=S	aSyn UTR act -177
CCC(Sc1nnnn1C)C(=O)Nc1ccc(C(C)=O)cc1 (stereo unspecified)	aSyn UTR act -73
CCCN1CCC(=O)N(CCSc2ccc(C)cc2)CC1	aSyn UTR act -79
Cn1c(C(=O)NCC2CCCO2)cc2oc3ccccc3c21 (stereo unspecified)	aSyn UTR act -187.9
Fc1ccccc1OCCSc1ncnc2nc[nH]c12	aSyn UTR act -100
COc1ccc(Br)c(-c2nnc(CS(=O)(=O)c3ccccc3)o2)c1	aSyn UTR act -85
COc1cc(/C=C2/C(=N)N3OC(C)=CC3=NC2=O)ccc1OCCOc1ccc(C)cc1	aSyn UTR act -75
COc1cc2c(C#N)c(N3CCc4ccccc4C3)nc(N)c2c(N)n1	aSyn UTR act -88.5
Cc1nnc(NC(=O)c2ccc(Br)cc2)s1	aSyn UTR act -96
Cc1cccc(NC(=O)c2sc3nc(N)c(C#N)cc3c2N)c1	aSyn UTR act -156
O=C(N/N=C/c1ccc2c(c1)OCO2)c1cccc2ccccc12	aSyn UTR act -109.2
O=C(NCc1ccco1)c1cc(-c2cccs2)on1	aSyn UTR act -297
Nc1ccc2nc(-c3ccc(Cl)cc3)[nH]c2c1	aSyn UTR act -176
CC(C)Oc1ccc(C2c3c(oc4ccccc4c3=O)C(=O)N2CCCN2CCOCC2)cc1 (stereo unspecified)	aSyn UTR act -76
Cc1ccc(O)c(Nc2ncnc3ccccc23)c1	aSyn UTR act -95.5
CC(=O)Nc1ccc(-n2cc(-c3ccccc3)[nH]c2=S)cc1	aSyn UTR act -81
COc1cc(/C=C2/SC(=S)N(Cc3ccccc3)C2=O)ccc1O	aSyn UTR act -67.3
Cc1ccccc1Nc1c(-c2ccc(N3CCOCC3)cc2)nc2cnccn12	aSyn UTR act -66.9
CCOC(=O)c1cnc(SCc2ccccc2)nc1N	aSyn UTR act -183
CCOC(=O)CC1COCCN1C(=O)c1ccc2oc(Cc3ccccc3)nc2c1 (stereo unspecified)	aSyn UTR act -132
CCOC(=O)c1ccc2nc(NC(=O)C(C)C)sc2c1	aSyn UTR act -113
COc1ccccc1C(=O)NNC(=O)c1ccc(Cl)cc1	aSyn UTR act -70
CCOC(=O)c1c(C)oc2c(F)c(F)c(F)c(F)c2c1=O	aSyn UTR act -85
COc1ccc(N2CCN(C(=O)c3ccc4nc(N5CCCCC5)sc4c3)CC2)cc1	aSyn UTR act -192
NC(=O)c1ccc2nc(NC(=O)c3ccc(N)cc3)sc2c1	aSyn UTR act -78.7
Nc1nc(CSc2ncn(-c3ccccc3)n2)cs1	aSyn UTR act -154
CN(C)/N=C/c1ccc(OS(=O)(=O)c2ccccc2)cc1	aSyn UTR act -157.2
CC1=NN(c2ccccc2)C(=O)/C1=C/c1c(O)n(-c2ccc(F)cc2)[nH]c1=O	aSyn UTR act -134
c1coc(CNc2nc(-c3ccncc3)cs2)c1	aSyn UTR act -92
Cc1ccc(C(=O)N/N=C/c2cn(Cc3ccccc3)c3ccccc23)cn1	none
c1ccc(COc2ccc(OCCCn3cncn3)cc2)cc1	aSyn UTR act -102
N#Cc1nc(-c2cccc3ccccc23)oc1N1CCCCC1	aSyn UTR act -155
O=C(NC(=S)Nc1ccccn1)c1ccccc1	aSyn UTR act -133.4
O=C(O)c1cccc(S(=O)(=O)Nc2ccccc2C(=O)NCCc2ccccc2)c1	aSyn UTR act -64
O=C(Nc1ccc(F)c([N+](=O)[O-])c1)c1ccc2c(c1)OCCO2	aSyn UTR act -138
